# Experimental data taken from ChEMBL document CHEMBL4888484, “Replenishing the malaria drug discovery pipeline: Screening and hit evaluation of the MMV Hit Generation Library 1 (HGL1) against asexual blood stage Plasmodium falciparum ,using a nano luciferase reporter read-out” (2022).
# Among all 150,000 compounds or so, about 540 (0.36%) showed an effect of 50% or more. What follows is part of a selection rich in strong results, with near analogues and random picks from the rest.
# System: Plasmodium falciparum
# Assay: Primary screen in NF54 nanoGlo assay, in single point, at 2uM, 72h; a lower Z score goes with more inhibition
# Assay type: functional, Erythrocyte
# Details: timepoint 72 hour
SMILES,% Inhibition,Z score
Cc1cccc(Cl)c1NC(=O)N1CCS(=O)(=O)[C@@H](C)C1,-5%,0.54
Nc1nc(N2CCN(c3ccc(F)c(Cl)c3)CC2)cc([C@H]2C[C@@H](N)C2)n1,49%,-3.16
O=C1CCCN1Cc1ncnn1Cc1ccc2c(c1)OCO2,-4%,0.57
Cc1nnc(CN(C)Cc2ccc3ccccc3n2)o1,-21%,2.06
Cc1cccc(NC(=O)c2c[nH]c3nc(C)ccc3c2=O)c1,4%,-0.5
COc1ccc(CC(=O)Nc2cc(C)n(-c3cccc(Cl)c3)n2)cc1,80%,-8.55
COC[C@@H]1[C@H](C(=O)Nc2cc(OC)ccc2OC)CCC(=O)N1C,-12%,1.42
COc1cccc(NC(=O)c2cc(C(=O)Nc3cccc(OC)c3)cc(N3C(=O)c4ccccc4C3=O)c2)c1,18%,-2.84
Cc1cccc2ncnc(N(C)[C@@H](C)Cc3ccc(O)cc3)c12,77%,-16.2
COc1ccc(CN(Cc2nnn(C)n2)C2CCCCC2)cc1OC,-7%,1.05
O=C(N[C@H]1CCc2cc(F)c(F)c(F)c21)N1CCn2ncnc2C1,-5%,1.12
COc1nc(NCC2CCN(CC(C)C)CC2)ncc1F,-2%,0.24
Cc1nc(N)nc(C(F)(F)F)c1Br,-1%,0.16
Cc1csc(CNC(=O)NCc2nnc3n2CCOCC3)c1,-2%,0.17
Cc1ccc(C(=O)Nc2c(C)nc(N3CCOCC3)nc2C)cc1C,13%,-2.05
CC(C)CCn1ccc(NC2CCN(C)CC2)n1,-15%,1.91
CC[C@H](C)N1CC(=O)N(c2ccns2)C1=O,-14%,2.59
CCn1nccc1C=C(C)c1ncccn1,1%,-0.23
C[C@H](NC(=O)CNC(C)(C)C)c1ccc(F)cc1F,-4%,0.48
Cc1ccc(C)c(C(=O)Nc2cnc(-n3nc(C)cc3C)nc2)c1,5%,-0.75
Cc1ccccc1NC(=O)[C@H]1c2cccc[n+]2CC(=O)N1c1ccc2c(c1)OCO2,-9%,1.37

SMILES,% Inhibition,Z score
OC1CCN(Cc2ccc(CNc3ccc(F)cn3)cc2)CC1,-6%,0.93
O=C1C[C@]2(CC2(c2ccccc2)c2ccccc2)C(=O)N1c1cccc(Br)c1,19%,-3.6
Cc1ccc(S(=O)(=O)Nc2cc3nc4ccccc4nc3n2CCc2ccccc2)cc1,100%,-10.64
CCn1cc(-c2nc(-c3ccccc3)no2)c(=O)c2cc(F)c(N3CCCCC3)cc21,-9%,1.55
CN(CC1(CO)CCCC1)C(=O)CN1CCCCC1,-8%,1.48
CC[C@@](C)(CNC(=O)COCc1cccc(OC)c1)N1CCOCC1,-4%,0.5
CCN(Cc1noc(C2CCC2)n1)Cc1ccccc1C#N,-1%,0.12
FC(F)Oc1ccc(-c2c[n+](-c3cccc(C(F)(F)F)c3)c3n2CCCCC3)cc1,39%,-3.9
O=C(CN1CCN(CC(=O)c2ccccc2)CC1)c1ccccc1,0%,-0.02
COc1ccc(NS(=O)(=O)c2c(C)noc2C)cn1,3%,-0.47
CC(=O)c1cccc(NC(=O)N2CCC3(CCC3)C2)c1,-6%,1.19
O=C(c1cc(-c2ccco2)n[nH]1)N1CCC(N2CCC(Oc3ccccc3F)CC2)CC1,59%,-4.88
CC(C)c1cnc(NCCCC[C@H]2CCCO2)nc1,48%,0.41
COc1ccc(S(=O)(=O)N2CCC(n3cnnc3C)CC2)cc1Cl,-11%,1.63
Cc1noc(C)c1S(=O)(=O)NC1(C(=O)Nc2ccsc2)CCCC1,-8%,1.08
Cc1c(Cl)cccc1NC(=O)c1sccc1S(=O)(=O)N1CCc2ccccc2C1,1%,-0.1
CNC(=O)[C@@H]1C[C@H](NCc2ccccc2F)CN1CC(c1ccccc1)c1ccccc1,9%,-1.28
NC(=NCCOc1ncc(Cl)cc1Cl)N1CCOCC1,-11%,1.79
COC(=O)[C@H]1CCc2nnc(Cc3ccc(F)cc3)n2C1,-9%,1.42
Cc1nc(-c2ccccc2)cc(N2CCN(CCc3ccccc3)CC2)n1,0%,0
N[C@H](C(=O)Nc1cncc(Br)c1O)C1CCOCC1,10%,-1.45

SMILES,% Inhibition,Z score
O=C(OCC(F)(F)F)N1CCOCC1,1%,-0.08
NC(=NCc1csc2ccccc12)N1CCN(c2nccs2)CC1,5%,-0.56
CC(C)n1c(=O)c(NCc2cccc(C(F)(F)F)c2)nc2ccncc21,24%,-2.33
COc1cccc(OC)c1-c1cncc(C(=O)NCC2CC2)c1,-9%,1.48
Cn1nnc(C(=O)N2CCC(c3ccccc3)(N3CCCC3)CC2)n1,7%,-1.29
CCCN1CCN(C(=O)c2ccnc(N3CCN[C@H](c4ccccc4)C3)c2)CC1,-13%,1.36
Cc1ccc(-c2cn[nH]c2[C@H]2CCCN(C(=O)C(C)(C)O)C2)cc1,-14%,2.64
CCCCNC(=O)c1ccc(CN2C(=O)CCn3nccc32)cc1,18%,-2.08
Cc1c(C(=O)NC[C@H]2CCCOC2)[nH]c2c(Cl)cccc12,-9%,1.62
CC(NCC(O)Cn1c(-c2ccccc2)c(-c2ccccc2)c2ccc3ccccc3c21)c1ccccc1 (stereo not drawn),88%,-10.69
COC1(C)CC(N(C)C(=O)[C@@H]2Cc3cncn3C(=O)N2)C1(C)C (stereo partly drawn),-3%,0.52
COc1ccc(-n2ncc3c(N)c4c(nc32)CCCC4=O)cc1,56%,-1.02
COc1ccnc(-c2cc(O)cc(CC[C@H]3CCCCN3)c2)n1,-4%,0.49
CC(=O)c1cccc(NC(=O)[C@@]23CCC(=O)N2c2ccccc2C(=O)N3C)c1,84%,-11.29
CC1=CN(c2ccc(Br)cc2)C(=O)N(c2ccccc2)N=C1C,-45%,5.24
Cc1ncsc1CCN(C)CCn1cc[nH]c1=O,-15%,3.22
Cc1ccc(N2CCCC2=O)cc1NC(=O)N1CCC(c2n[nH]cc2C)CC1,-8%,1.78
Cc1ccc(C(=O)Nc2ccc(N3CCCN(C(=O)C4CCCC4)CC3)c(C(=O)N3CCCCC3)c2)cc1,-4%,0.58
CC(=O)Nc1ccc(-c2cc(-c3ccccc3)nc(-c3ccccc3)n2)cc1,-14%,2.76
O=C(Nc1cc(-c2onc3c2CCCC3)cc(C(F)(F)F)c1)c1cncc(Br)c1,96%,-8.79
O=C(CN1C(=O)c2ccccc2C1=O)N1CC(=O)N2CCc3ccccc3[C@@H]2C1,65%,-8.85

SMILES,% Inhibition,Z score
O=C(NC[C@H]1CCCN1c1ccccc1)c1ccccc1Br,-13%,2.53
CCN=C(NCc1noc(C)n1)NCc1ccccc1OC(C)(C)C,-6%,0.55
O=C(CN1CCCCC1)Nc1cc(C2CC2)nn1-c1ccccc1,1%,-0.24
Clc1cccc(CNCCCNc2ccncc2)c1Cl,67%,-8.81
CC(C)(C)CN(CC(=O)O)C(=O)Cc1ccccc1F,-9%,1.82
COC(=O)c1ccc(C)c(OCc2cn3ccccc3c2C#N)c1,-17%,2.14
NC(=O)[C@@H]1CCCN1C(=O)c1ccnc(OC2CCCCC2)c1,53%,0.89
CCCCc1ccc(NCc2c[nH]c3ccccc23)cc1,1%,-0.17
CCOC1CC(NC2CC(c3ccc(F)cc3)C2)C12CCC2 (stereo not drawn),85%,-15.92
Cc1ccc(CNC(=O)CC2CC2)c2cccnc12,-16%,2.46
CC(C)(C)C1CCC(O)(CNC(=O)NC2CCC(O)CC2)CC1 (stereo not drawn),0%,-0.1
Cc1ccc(CS(=O)(=O)N2CCC3CCN(C)CC32)c(F)c1 (stereo not drawn),-7%,1.13
Cc1cc(C(=O)NCCOc2ccccc2)c(C)s1,-17%,2.3
Clc1ccc(C[n+]2ccc(-c3nc4ccccc4o3)cc2)c(Cl)c1,79%,-11.4
CC(C)(C)OC(=O)NC1CC(NCC(O)c2ccco2)C12CCC2 (stereo not drawn),0%,0.02
CN(CC(c1ccccc1)c1ccccc1)[C@H]1COC[C@@H]1O,-10%,1.87
COc1ccnc(CN2CCC[C@H](C(=O)c3cc(C)c(OC)c(C)c3)C2)c1OC,8%,-1.25
CCc1c(C)nc(C)nc1N1CC[C@H](NC(=O)c2cc(C)on2)[C@@H](O)C1,8%,-1.41
O=C(CN1C(=O)N[C@]2(CCc3cc(Cl)ccc32)C1=O)c1ccc2c(c1)OCO2,0%,-0.01
COc1cc2ncc3c(-c4ccc(C)c(C)c4)n[nH]c3c2cc1OC,51%,-4.04
CC1=C[C@@H](c2ccc(Cl)cc2)n2nc(NC(=O)c3ccccc3)nc2N1,-6%,1.14
